We go through eight compounds from PubChem BioAssay (Tox21).

Several values for one entry are separate records, joined by “and”; a condition that tells them apart may be missing. Equal entries are not always repeated. Records with an inconclusive call do not appear. Where a structure was tested more than once in an assay, its records may differ in their call. Activity calls are given as the source filed them. Unless noted, the call rests on the fitted dose curve; in most records, active means well fitted curve in the direction sought with a large enough effect in the repeat runs; inconclusive means weak or mixed curves; inactive means no such curve, though single readings can be large; an effect the other way counts as inactive or inconclusive.

A short description of assay [1]: qHTS assay to identify aromatase inhibitors - cell viability counter screen (AID 743084).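 Further: cells stimulated with testosterone during compound exposure; nearly all actives have a fitted effect of over 55% in size.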 Further: potency means the concentration at half of the fitted maximal effect.
Assay [2] deals with Aryl hydrocarbon receptor (Homo sapiens) (UniProt P35869). In words: qHTS assay to identify small molecule that activate the aryl hydrocarbon receptor (AhR) signaling pathway (AID 743085). Further: nearly all actives have a fitted effect of over 15% in size. Further: potency means the concentration at half of the fitted maximal effect.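 On activation: HG2L7.5c1 human HepG2 liver cells with stably integrated DRE-driven firefly reporter; series mostly up to about 70 µM.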 The method in brief:
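Measured in HG2L7.5c1 cells: CellTiter-Fluor signal (30 min incubation, 37C) for viability, then luciferase luminescence (30 min, room temperature). Compound contact time was 24 h at 37C, following a 5 h pre-incubation.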
Background: In qHTS, concentration-response curves come from the screen itself.

Assay [3] is described as follows: qHTS assay to identify small molecule that activate the aryl hydrocarbon receptor (AhR) signaling pathway - cell viability counter screen (AID 743086). Further: nearly all actives have a fitted effect of over 45% in size. Further: potency means the concentration at half of the fitted maximal effect. The method in brief:
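HepG2-AhR-luc (HG2L7.5c1) cells, 4000/well, were preincubated 5 h at 37C, exposed to compound in qHTS format for 24 hr at 37C, then given CellTiter-Fluor for 30 min; viability was read as fluorescence in the reporter wells.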

Assay [4] is described as follows: qHTS assay to identify small molecule antagonists of the peroxisome proliferator-activated receptor gamma (PPARg) signaling pathway - cell viability counter screen (AID 743194). Further: nearly all actives have a fitted effect of over 55% in size. Further: potency means the concentration at half of the fitted maximal effect. The method in brief:
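PPARg-UAS-bla HEK293H cells were plated, rested 5 h at 37 C, then treated with compounds plus rosiglitazone (50 nM final) for 17 h at 37 C; viability was then read by CellTiter-Glo luminescence after 30 min at room temperature.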

Assay [5] can be described thus: qHTS assay for small molecule agonists of the antioxidant response element (ARE) signaling pathway - cell viability counter screen (AID 743203; calls by dose curve; further: nearly all actives have a fitted effect of over 55% in size; further: potency means the concentration at half of the fitted maximal effect). In outline:
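Cells (ARE-bla HepG2, 2,000/well) receive DMSO-dissolved compounds after a 5 hrs rest. Plates incubate 16 hrs at 37C/5% CO2. CellTiter-Glo luminescence is then recorded after 30 min at room temperature.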

Assay [6] in a line: qHTS assay to identify small molecule antagonists of the peroxisome proliferator-activated receptor delta (PPARd) signaling pathway - cell viability counter screen (AID 743213). Further: nearly all actives have a fitted effect of over 50% in size. Further: potency means the concentration at half of the fitted maximal effect. The method in brief:
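PPARd-bla HEK293H cells (3000/well) got compound plus 300 nM L165041 agonist for 17 h at 37 C. Viability in the same wells came from CellTiter-Glo luminescence after 30 min at room temperature.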

Assay [7] can be described thus: qHTS assay to identify small molecule agonists of the farnesoid-X-receptor (FXR) signaling pathway - cell viability counter screen (AID 743218). Further: nearly all actives have a fitted effect of over 45% in size. Further: potency means the concentration at half of the fitted maximal effect. In outline:
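In GeneBLAzer FXR-UAS-bla HEK 293T cells, compounds act for 16 h at 37 C. Cell viability is then scored in the reporter wells by CellTiter-Glo, 30 min at RT, luminescence.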

A short description of assay [8]: qHTS assay to identify small molecule antagonists of the farnesoid-X-receptor (FXR) signaling pathway - cell viability counter screen (AID 743221; active means well fitted cell-killing curve with a large enough effect in the repeat runs, not every such curve was filed as active; further: nearly all actives have a fitted effect of over 50% in size; further: potency means the concentration at half of the fitted maximal effect). In outline:
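Compound effects on cell number were measured as CellTiter-Glo luminescence in HEK 293T cells expressing FXR-UAS-bla, after 16 h at 37 C with 50 uM CDCA (final).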

For assay [9], the target named is Peroxisome proliferator-activated receptor gamma (Homo sapiens) (UniProt P37231). In words: qHTS assay to identify small molecule agonists of the peroxisome proliferator-activated receptor gamma (PPARg) signaling pathway (AID 743094; active means well fitted activation curve with a large enough effect in the signal ratio in the repeat runs, not every such curve was filed as active; the % refers to the signal ratio). In outline: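 Stably transfected HEK293H cells (GeneBLAzer PPARg UAS-bla) were incubated with test substances for 17 h at 37C after a 5 h pre-incubation; beta-lactamase activity was then detected by FRET substrate fluorescence.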

Assay [10] can be described thus: qHTS assay for small molecule activators of the heat shock response signaling pathway - cell viability counter screen (AID 743209). Further: nearly all actives have a fitted effect of over 50% in size. Further: potency means the concentration at half of the fitted maximal effect. The method in brief: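 Quantitative HTS format, Tox21 10K library. HeLa cells carrying an HSE-driven beta-lactamase reporter were treated 5 h at 37 C, then assessed for viability by CellTiter-Glo luminescence.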
The target in assay [11] is Vitamin D3 receptor (Homo sapiens) (UniProt P11473). In words: qHTS assay to identify small molecule antagonists of the vitamin D receptor (VDR) signaling pathway (AID 743223; active means well fitted inhibition curve with a large enough effect in the signal ratio in the repeat runs, not every such curve was filed as active; the % refers to the signal ratio). The method in brief: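 Beta-lactamase activity in VDR-bla cells is measured by FRET substrate fluorescence (2 h, room temperature) after cells spend 16 h at 37C with test compound and 3 nM final 1alpha,25-dihydroxyvitamin D3.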

Assay [12] in a line: qHTS assay for small molecule activators of the heat shock response signaling pathway (AID 743210; active means well fitted activation curve with a large enough effect in the signal ratio in the repeat runs, with a control signal flat, not every such curve was filed as active; the % refers to the signal ratio; further: series mostly up to about 63 µM). In outline:
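Reporter gene assay: HeLa cells stably bearing an HSE-bla construct, compound treatment 5 h at 37 C, LiveBLAzer substrate 2.5 h at RT, fluorescence intensity.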

Assay [13] can be described thus: qHTS assay to identify small molecule agonists of the peroxisome proliferator-activated receptor delta (PPARd) signaling pathway - cell viability counter screen (AID 743211). Further: nearly all actives have a fitted effect of over 55% in size. Further: potency means the concentration at half of the fitted maximal effect. The method in brief: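 Following 5 h plating at 37 C and 5% CO2, PPARd UAS-bla HEK293H cells took up test compounds for 17 h. Viability was quantified by luminescence 30 min after CellTiter-Glo addition at room temperature.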

Assay [14] deals with Bile acid receptor (Homo sapiens) (UniProt Q96RI1). As to the kind of experiment: qHTS assay to identify small molecule agonists of the farnesoid-X-receptor (FXR) signaling pathway (AID 743220; active means well fitted activation curve with a large enough effect in the signal ratio in the repeat runs, not every such curve was filed as active; the % refers to the signal ratio). In outline:
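Beta-lactamase reporter under UAS control in GeneBLAzer FXR HEK 293T cells (5000/well) measured with LiveBLAzer FRET substrate after 2 h at room temperature. Compound exposure lasted 16 h at 37C.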

Assay [15] has as its target Vitamin D3 receptor (Homo sapiens) (UniProt P11473). In words: qHTS assay to identify small molecule agonists of the vitamin D receptor (VDR) signaling pathway (AID 743222; calls by dose curve). The method in brief: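 Agonist activity measured in VDR-bla reporter cells. Exposure 16 h, 37C, 5% CO2; detection by B/G FRET substrate, 2 h RT.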
Assay [16] can be described thus: qHTS assay for small molecule agonists of the antioxidant response element (ARE) signaling pathway (AID 743202; active means well fitted activation curve with a large enough effect in the signal ratio in the repeat runs, not every such curve was filed as active; the % refers to the signal ratio; further: potency means the concentration at half of the fitted maximal effect). The method in brief:
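Compounds delivered in DMSO to ARE-bla HepG2 cells (2,000 cells/well, pre-incubated 5 h) and left 16 h at 37 C. LiveBLAzer B/G FRET substrate then added for 2 h at RT before fluorescence reading.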

The target of assay [17] is Peroxisome proliferator-activated receptor delta (Homo sapiens) (UniProt Q03181). As to the kind of experiment: qHTS assay to identify small molecule agonists of the peroxisome proliferator-activated receptor delta (PPARd) signaling pathway (AID 743212; calls by dose curve). The method in brief:
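A PPARd-bla HEK293H line with beta-lactamase under an Upstream Activator Sequence is treated with compounds at 37 C. Substrate loading for 2 h at room temperature precedes the fluorescence measurement.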

Assay [18] has the same target. As to the kind of experiment: qHTS assay to identify small molecule antagonists of the peroxisome proliferator-activated receptor delta (PPARd) signaling pathway (AID 743215; active means well fitted inhibition curve with a large enough effect in the signal ratio in the repeat runs, not every such curve was filed as active; the % refers to the signal ratio;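 further: cells stimulated with agonist L165041 at 300 nM final during compound exposure; series mostly up to about 62 µM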). The method in brief:
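Antagonist-mode beta-lactamase reporter screen: HEK293H cells with UAS-bla under PPARd control, stimulated by 300 nM L165041 (final) alongside test compound for 17 h at 37 C, then FRET fluorescence after 2 h substrate incubation.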

Assay [19] addresses Bile acid receptor (Homo sapiens) (UniProt Q96RI1). As to the kind of experiment: qHTS assay to identify small molecule antagonists of the farnesoid-X-receptor (FXR) signaling pathway (AID 743217; active means well fitted inhibition curve with a large enough effect in the signal ratio in the repeat runs, not every such curve was filed as active; the % refers to the signal ratio). The method in brief:
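Beta-lactamase reporter under UAS control in HEK 293T cells; compound exposure 16 h at 37 °C in the presence of chenodeoxycholic acid (50 uM final); signal from B/G FRET substrate after 2 h at room temperature.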

Assay [20] deals with Peroxisome proliferator-activated receptor gamma (Homo sapiens) (UniProt P37231). As to the kind of experiment: qHTS assay to identify small molecule antagonists of the peroxisome proliferator-activated receptor gamma (PPARg) signaling pathway (AID 743191; calls by dose curve; further: series mostly up to about 63 µM; nearly all actives have a fitted effect of over 30% in size). In outline: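 GeneBLAzer PPARg UAS-bla HEK293H cells carrying a UAS-driven beta-lactamase reporter were plated at 3000 cells/well, preincubated 5 h at 37C, then given compound for 17 h at 37C; LiveBLAzer B/G FRET substrate was read after 1 h at room temperature.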

Sequence of Vitamin D3 receptor (Homo sapiens) (P11473 whole entry, looked up): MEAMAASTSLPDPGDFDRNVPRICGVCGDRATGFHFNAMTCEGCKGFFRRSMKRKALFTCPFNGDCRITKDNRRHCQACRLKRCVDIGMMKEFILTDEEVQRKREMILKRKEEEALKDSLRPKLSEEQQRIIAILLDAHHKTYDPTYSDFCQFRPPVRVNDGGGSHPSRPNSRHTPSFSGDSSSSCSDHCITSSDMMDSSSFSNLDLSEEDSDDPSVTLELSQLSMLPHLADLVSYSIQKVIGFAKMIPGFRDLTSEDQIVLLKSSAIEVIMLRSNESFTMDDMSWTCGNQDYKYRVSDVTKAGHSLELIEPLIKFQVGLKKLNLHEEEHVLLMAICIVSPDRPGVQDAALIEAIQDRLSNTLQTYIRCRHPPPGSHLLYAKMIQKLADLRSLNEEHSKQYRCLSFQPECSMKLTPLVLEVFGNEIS
Sequence of Bile acid receptor (Homo sapiens) (Q96RI1 whole entry, looked up): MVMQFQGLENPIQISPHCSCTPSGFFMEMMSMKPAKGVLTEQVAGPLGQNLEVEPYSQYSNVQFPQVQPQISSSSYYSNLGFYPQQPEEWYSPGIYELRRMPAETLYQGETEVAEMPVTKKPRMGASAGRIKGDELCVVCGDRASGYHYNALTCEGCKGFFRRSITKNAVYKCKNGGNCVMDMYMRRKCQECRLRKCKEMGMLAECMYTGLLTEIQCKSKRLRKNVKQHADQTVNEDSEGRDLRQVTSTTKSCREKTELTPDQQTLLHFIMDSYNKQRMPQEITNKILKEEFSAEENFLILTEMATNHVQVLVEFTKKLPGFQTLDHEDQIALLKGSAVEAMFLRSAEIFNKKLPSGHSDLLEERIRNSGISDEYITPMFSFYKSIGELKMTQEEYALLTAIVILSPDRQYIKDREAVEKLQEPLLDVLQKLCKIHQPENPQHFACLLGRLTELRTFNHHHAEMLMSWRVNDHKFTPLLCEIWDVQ
Sequence of Peroxisome proliferator-activated receptor delta (Homo sapiens) (Q03181 whole entry, looked up): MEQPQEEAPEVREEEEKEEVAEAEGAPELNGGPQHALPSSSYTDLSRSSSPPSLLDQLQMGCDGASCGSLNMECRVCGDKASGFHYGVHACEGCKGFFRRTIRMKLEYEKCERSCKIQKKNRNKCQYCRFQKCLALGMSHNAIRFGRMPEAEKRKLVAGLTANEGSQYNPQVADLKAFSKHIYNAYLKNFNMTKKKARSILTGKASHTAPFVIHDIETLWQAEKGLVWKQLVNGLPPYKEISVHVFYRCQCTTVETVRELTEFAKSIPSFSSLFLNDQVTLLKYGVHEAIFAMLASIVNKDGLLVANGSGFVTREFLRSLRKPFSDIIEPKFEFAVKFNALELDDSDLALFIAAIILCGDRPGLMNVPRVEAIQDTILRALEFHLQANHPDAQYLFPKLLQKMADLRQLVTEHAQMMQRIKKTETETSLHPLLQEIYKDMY
Sequence of Peroxisome proliferator-activated receptor gamma (Homo sapiens) (P37231 whole entry, looked up): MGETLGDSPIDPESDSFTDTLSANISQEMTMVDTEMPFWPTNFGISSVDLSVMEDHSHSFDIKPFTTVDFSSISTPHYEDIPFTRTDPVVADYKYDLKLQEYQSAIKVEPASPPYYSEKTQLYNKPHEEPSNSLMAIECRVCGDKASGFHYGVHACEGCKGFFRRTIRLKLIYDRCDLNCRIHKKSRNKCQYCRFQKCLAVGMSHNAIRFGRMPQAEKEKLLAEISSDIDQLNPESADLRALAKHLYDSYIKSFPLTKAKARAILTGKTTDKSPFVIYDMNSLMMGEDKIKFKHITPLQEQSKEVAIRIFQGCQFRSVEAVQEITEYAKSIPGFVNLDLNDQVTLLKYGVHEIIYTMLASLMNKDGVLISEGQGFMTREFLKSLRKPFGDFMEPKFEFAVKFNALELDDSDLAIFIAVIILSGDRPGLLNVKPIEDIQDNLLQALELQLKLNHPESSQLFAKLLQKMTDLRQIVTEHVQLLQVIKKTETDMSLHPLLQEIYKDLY
Sequence of Aryl hydrocarbon receptor (Homo sapiens) (P35869 whole entry, looked up): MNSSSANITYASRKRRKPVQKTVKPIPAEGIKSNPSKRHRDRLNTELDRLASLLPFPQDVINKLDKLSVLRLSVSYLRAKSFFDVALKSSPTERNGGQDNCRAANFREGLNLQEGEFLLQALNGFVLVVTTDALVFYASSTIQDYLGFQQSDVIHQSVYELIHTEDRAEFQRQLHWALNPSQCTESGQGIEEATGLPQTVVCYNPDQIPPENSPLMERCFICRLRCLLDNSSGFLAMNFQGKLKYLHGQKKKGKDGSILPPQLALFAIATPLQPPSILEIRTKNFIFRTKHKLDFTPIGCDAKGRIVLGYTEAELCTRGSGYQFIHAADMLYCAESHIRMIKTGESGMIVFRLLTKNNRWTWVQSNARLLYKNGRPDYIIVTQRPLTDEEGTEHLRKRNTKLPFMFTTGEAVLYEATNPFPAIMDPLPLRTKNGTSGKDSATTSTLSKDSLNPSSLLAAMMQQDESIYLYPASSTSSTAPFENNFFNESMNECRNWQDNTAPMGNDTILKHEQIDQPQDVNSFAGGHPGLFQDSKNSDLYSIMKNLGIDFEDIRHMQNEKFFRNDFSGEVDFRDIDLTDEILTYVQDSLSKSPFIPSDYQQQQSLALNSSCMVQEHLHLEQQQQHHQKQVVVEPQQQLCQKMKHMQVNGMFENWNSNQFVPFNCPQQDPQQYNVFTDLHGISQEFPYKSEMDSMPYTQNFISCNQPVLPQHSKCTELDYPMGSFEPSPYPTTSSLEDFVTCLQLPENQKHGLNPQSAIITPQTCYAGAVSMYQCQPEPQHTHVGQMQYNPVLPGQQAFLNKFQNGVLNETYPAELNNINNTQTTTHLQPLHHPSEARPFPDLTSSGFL

In the case of `COc1cccc2c1C(=O)c1c(O)c3c(c(O)c1C2=O)C[C@@](O)(C(C)=O)C[C@@H]3O[C@H]1C[C@H](N)[C@H](O)[C@H](C)O1`, the Potency in [1] is 10.6 µM (active) and 8.69 µM (active); in assay [2] it was 2.45 µM (active); in [3] it was 5.96 µM (active) and 24.5 µM (active); in assay [4], 34.9 µM (active) and 33.5 µM (active); in assay [5], 8.69 µM (active) and 13.3 µM (active); in assay [6], 43.9 µM (active). The Potency is 55.3 µM (active) and 2.4 nM (active) in assay [7]; 55.3 µM (active) and inactive in assay [8].

On to `CC(C)(C)c1ccc(C(O)CCCN2CCC(C(O)(c3ccccc3)c3ccccc3)CC2)cc1` (configuration not stated), for which the Potency result in assay [1], in assay [2], in assay [3], in assay [9] and in assay [11] was “inactive” each time. Further, the Potency is 11.9 µM (active) in assay [5], 21.1 µM (active) in [10], 7.5 µM (active) in assay [6] and 10.6 µM (active) in assay [7].

Regarding `COc1ccc2cc1Oc1ccc(cc1)C[C@H]1c3c(cc4c(c3Oc3cc5c(cc3OC)CCN(C)[C@@H]5C2)OCO4)CCN1C`, the Potency result in assay [1], in assay [2], in [9], in assay [10], in assay [12] and in assay [14] was “inactive” in each case. For the same compound, the Potency entry in [15] is “inactive”. In addition, the Potency in [5] is 29.8 µM (active); in assay [13], 29.8 µM (active); in assay [6], 13.3 µM (active); in [7] it was 18.8 µM (active); in assay [8] it was 29.8 µM (active).

Turning to `C/C=C/C=C/COC(=O)C(C)C`, the Potency entry in [2], in [3], in [4], in assay [5], in assay [17] and in [6] was “inactive” each time. The Potency result in assay [18], in assay [19], in assay [7], in [8], in [15] and in assay [11] was “inactive” each time. Further, in [16], the Potency was 61.1 µM (active).

As to `CN(C)Cc1cc(C(C)(C)C)c(O)c(C(C)(C)C)c1`, the Potency result in assay [1], in assay [3], in assay [9], in [20], in assay [5] and in [10] was “inactive” in each case. Further, the Potency entry in assay [12], in assay [17], in assay [6], in assay [15] and in assay [11] was “inactive” in each case. In addition, the Potency in assay [16] was 27.3 µM (active).

For `O=C(c1ccc(O)c(O)c1)c1ccc(O)cc1O`, the Potency entry in assay [1], in [9], in assay [20], in assay [4], in assay [5] and in [10] was “inactive” each time. In addition, the Potency entry in assay [6], in assay [7] and in assay [8] was “inactive” each time. Moreover, the Potency in assay [2] is 5.44 µM (active).

`CCCCCC(C)OC(=O)COc1ccc(Cl)c2cccnc12` (configuration not stated): the Potency result in assay [1], in assay [3], in [9], in assay [4], in assay [16] and in [5] was “inactive” throughout. The Potency result in assay [10], in assay [17], in [7], in assay [14], in assay [8] and in assay [15] was “inactive” throughout. Further, in [11], the Potency result is “inactive”.

With `c1cnccn1`, the Potency result in assay [1], in [3], in assay [9], in [20], in [4] and in assay [16] was “inactive” each time. The Potency result in [5], in assay [13], in [17], in [6], in assay [18] and in assay [19] was “inactive” in each case. Besides, the Potency entry in [7], in assay [14] and in assay [8] was “inactive” in each case.
